# This is a sample that favours compounds with a hit; in the whole collection about 1.3% have one here.
# SARS PLpro yeast = SARS-CoV PLP inhibition in yeast | S. cerevisiae expressing SARS-CoV PLpro, growth rescue | Potency, µM (series often up to 32.9 µM), inactives show at the top dose activity, positive = growth rescue, actives largely listed as activators | 330,000 compounds, 0.19% hits | AID 485353; calls by dose curve; further: 0% is about no effect; nearly all actives have a fitted effect of over 55% in size
# Vaccinia mCherry = inhibitors of vaccinia virus infection (mCherry reporter signal). Vaccinia virus mCherry reporter infection, fluorescence. 310,000 compounds, 0.63% hits. Potency, µM (top dose mostly 36.5 µM), inactives show at the top dose activity change, negative = inhibition, usual class: inhibitors; calls by dose curve; tested in A549 cells; further: on the % scale 0 is the no-effect control and ±100 the full control effect; nearly all actives have a fitted effect of over 35% in size
# Vaccinia Venus = inhibitors of vaccinia virus (Venus reporter). Vaccinia virus Venus reporter expression, fluorescence. Potency, µM (highest dose often 36.5 µM), for the others: top-dose activity change, negative = inhibition, most hits filed as inhibitors. 330,000 compounds, 0.46% hits. AID 720580; calls by dose curve; tested in A549 cells; further: on the % scale 0 is the no-effect control and ±100 the full control effect; nearly all actives have a fitted effect of over 30% in size
# AmpC no deterg = blocks E. coli AmpC beta-lactamase in detergent-free assay | AmpC nitrocefin hydrolysis, absorbance 480 nm, 0.0001% Triton | Potency, µM (series often up to 57.1 µM), inactives show at the top dose activity change, negative = inhibition, most hits filed as inhibitors | 330,000 compounds, 0.52% hits | AID 485341;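 further: plate controls were no compound for no effect and no enzyme for full effect; nearly all actives have a fitted effect of over 20% in size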
# Target sequence (P00811 whole entry, looked up): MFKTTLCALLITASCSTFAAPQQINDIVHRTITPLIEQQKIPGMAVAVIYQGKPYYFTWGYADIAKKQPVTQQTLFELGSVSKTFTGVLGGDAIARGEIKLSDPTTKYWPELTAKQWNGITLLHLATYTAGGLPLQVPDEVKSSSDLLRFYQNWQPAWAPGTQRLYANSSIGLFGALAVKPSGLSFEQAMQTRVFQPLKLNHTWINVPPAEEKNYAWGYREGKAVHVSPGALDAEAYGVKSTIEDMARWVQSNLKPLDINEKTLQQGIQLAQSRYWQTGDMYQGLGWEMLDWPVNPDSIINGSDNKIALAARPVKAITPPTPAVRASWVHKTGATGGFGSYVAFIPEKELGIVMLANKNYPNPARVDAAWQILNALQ
#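 AmpC (5.3 nM in the dispensed reagent) in 20 mM phosphate pH 7.0 with 0.01% (detergent screen) or 0.0001% Triton X-100 was preincubated with compounds for 15 min at room temperature. Nitrocefin was then added from an 800 uM solution, and hydrolysis was followed at 480 nm.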
# AmpC inh detg = blocks E. coli AmpC beta-lactamase in detergent assay | AID 485294 | Potency, µM (highest dose often 114 µM), for the others: at the highest dose activity change, negative = inhibition, most hits filed as inhibitors | 370,000 compounds, 0.041% hits | AmpC hydrolysis of nitrocefin, absorbance 480 nm, 0.01% Triton | P00811;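 further: 0% = no-compound wells and -100% = no-enzyme wells; nearly all actives have a fitted effect of over 25% in size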
#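 20 mM phosphate pH 7.0 + 0.01% (detergent screen) or 0.0001% Triton X-100; 5.3 nM AmpC reagent; cpd preinc 15 min RT; nitrocefin (800 uM stock) to start; A480 q20 s × 4 min; Activity was normalised to no-enzyme and no-compound control wells.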
# * marks the source's active call; other numbers are inactive results; i = inactive; ? = inconclusive; · = not tested or not shown; [ ] = remark or other dose. Unless noted, the call rests on the fitted dose curve; in most records, active means well fitted curve in the direction sought with a large enough effect; inconclusive means small, poorly fitted or top-dose-only effect, or another doubt; inactive means no such curve, though single readings can be large; an effect the other way counts as inactive or inconclusive. Potency means the concentration at half of the fitted maximal effect.
SMILES,SARS PLpro yeast,Vaccinia mCherry,Vaccinia Venus,AmpC no deterg,AmpC inh detg
Oc1ccc(C2C(c3ccccc3)=NN=C(c3ccc(Cl)cc3)N2O)c(O)c1 (configuration not stated),13.5%,i,3.5%,25.1µM*,?
CCSc1ncnc2c1oc1ccccc12,10.8%,·,·,-12.9%,?
COc1ccc(/C=C2\SC(=O)N(CC(=O)NNC(=O)c3ccccc3O)C2=O)cc1,7.2%,-9.9%,-4.4%,11.2µM*,-5.1%
Cc1ccc(Nc2c3c(nc4ccccc24)CCC3)cc1F,·,10µM*,?,·,8.3%
O=C([C@@H]1C[C@@H](Sc2nc3ccccc3[nH]2)CN1Cc1ccc(Cl)cc1)N1CCN(c2ccccc2F)CC1,·,-9.7%,-22.1%,·,·
Cc1cc(=O)oc2cc(OCc3ccc(C(=O)OCC(=O)Nc4ccccc4OC(F)F)cc3)ccc12,-6.5%,-9.2%,-2.7%,22.4µM*,-2.8%
COc1cccc(CNC(=O)c2c(OC)cc(=O)n3c2CCN(C(=O)c2ccc(C)nc2)CC3)c1,·,i,0.0%,·,·
O=[N+]([O-])c1cc(/C=N/Nc2nc3ccccc3[nH]2)c(O)cc1O,15.8µM*,2.82µM*,?,-32.7%,-16.8%
CC(C)[C@H]1COCCS(=O)(=O)N1Cc1ccc(Cl)cc1,-3.9%,25.1µM*,?,28.3%,-12.0%
COc1ccc(C[C@H]2NC[C@H](O)[C@H]2OC(C)=O)cc1,·,0.447µM*,0.891µM*,·,·
COc1ccccc1C(=O)N1CCOc2ccc(C(C)(O)CCn3cccn3)cc2C1 (configuration not stated),·,-13.5%,-9.0%,·,·
COc1ccc(-n2c(C)c(C(C)=O)c3cc(OC(=O)c4ccc(C)cc4)ccc32)cc1,·,-2.0%,-0.4%,·,9.4%
Cc1ccc(NC(=O)c2cc(S(=O)(=O)N3CCCCC3)c[nH]2)cc1F,-7.5%,-11.5%,-9.4%,-27.3%,-14.9%
COc1ccc(CN([C@H](CO)CC(C)C)S(=O)(=O)N(Cc2ccccc2)[C@H](CO)CC(C)C)cc1,-1.6%,?,12.6µM*,-18.7%,·
CCOC(=O)c1ccc(NC(=O)c2nc(SCc3ccccc3F)ncc2Cl)cc1,·,-8.5%,-2.6%,·,6.5%
O=C(NCCc1ccccn1)C1CC12CCN(C(=O)c1c(F)cccc1Cl)CC2 (configuration not stated),·,0.9%,-4.5%,·,·
Cc1nc(NCc2ccco2)c(C#N)c2c1COC(C)(C)C2,-0.8%,4.5%,15.1%,-17.3%,-5.6%
COc1ccc(N2C(N)=NC(N)=NC2(C)C)cc1,4.3%,?,11.2µM*,5.2%,-4.9%
COc1cc(/C=N/Nc2cccc(C)c2)ccc1OC(=O)c1cccs1,-16.8%,-10.0%,3.9%,-48.4%,-15.9%
COc1cc(N(CCCn2cnc3c(SC)ncnc32)CCCn2cnc3c(SC)ncnc32)cc(OC)c1OC,·,-14.2%,-4.4%,·,·
O=C(COC(=O)c1cc([N+](=O)[O-])ccc1N1CCOCC1)Nc1ccc(Cl)cn1,-7.6%,?,28.2µM*,-57.0%,1.6%
CN1CCN(C(=O)Cn2ncc3c4ccccc4n(Cc4ccc(Cl)cc4)c3c2=O)CC1,·,-12.5%,-14.5%,·,11.6%
CCOC(=O)CN1CC23C=CC(O2)C(C(=O)Nc2ccc(OCC)cc2)C3C1=O (configuration not stated),-2.0%,i,-6.1%,7.94µM*,?
O=c1c2ccccc2c(-c2cccc(C(F)(F)F)c2)nn1-c1ccccc1,0.5%,-12.1%,-13.0%,-2.5%,0.3%
Cc1ccc(NC(=O)COc2ccccc2C(=O)Nc2ccccc2)cc1,·,i,-26.3%,·,·
SMILES,SARS PLpro yeast,Vaccinia mCherry,Vaccinia Venus,AmpC no deterg,AmpC inh detg
CCOC(=O)C1=C(C)N(C[C@@H]2CC[C@@H](Cc3ccc(-c4ccccc4)cc3)O2)C(=O)NC1c1ccc(SCc2ccco2)c([N+](=O)[O-])c1 (some centres not stated),17.6%,i,-22.6%,7.94µM*,·
Cc1ccc2nc(-c3ccc(C)c(NC(=O)COc4ccccc4Cl)c3)oc2c1,·,-2.9%,-12.0%,·,·
COc1cccc(OC)c1-c1cc(CCCc2cc(-c3c(OC)cccc3OC)nc3ccccc23)c2ccccc2n1,·,10µM*,?,·,·
Oc1ccccc1CNc1ccc(Br)cn1,-4.1%,·,14.1µM*,-30.2%,-0.7%
CC(C1CC2CCC1C2)N1CC(O)=C(c2nc3ccccc3[nH]2)C1=N (configuration not stated),0.9%,7.08µM*,5.01µM*,-30.8%,8.1%
CC(C)(CNC(=O)c1cnn(-c2ncc3c(n2)-c2ccccc2CC3)c1C1CC1)N1CCOCC1,·,i,-10.1%,·,·
COCCCN1CC23C=CC(O2)C(C(=O)O)C3C1=O (configuration not stated),0.0%,-5.7%,-5.2%,-12.4%,-13.2%
CCCc1nc(SCc2cccnc2)c2c(=O)n(C)c(=O)n(C)c2n1,-4.4%,-5.6%,-17.9%,39.8µM*,-0.1%
Oc1[nH]c2ccccc2c1N=NC(=S)NCCc1ccccc1,-30.2%,-37.2%,-17.1%,25.1µM*,?
C=CS(=O)(=O)N(Cc1ccccc1Br)[C@H](CO)CC(C)C,·,?,1.41µM*,·,·
N#CC(c1ccc(Cl)cc1)N1CCOCC1 (configuration not stated),0.4%,-17.0%,-20.9%,-9.1%,-7.0%
CCC(=O)Oc1c(Sc2ccc(Cl)cc2)c(C)nn1C(C)(C)C,·,-7.2%,-2.1%,·,-1.1%
O=C(CNC(=O)c1ccccc1)N/N=C/c1cc(Br)ccc1O,13.9%,?,?,-39.5%,0.0%
Cc1ccc(CNC(=O)COC(=O)c2ccc(S(=O)(=O)N3CCCCCC3)cc2)cc1,1.0%,-8.1%,-11.5%,-6.4%,0.0%
Cc1[nH]c2ccccc2c1C(C#N)(C#N)C1C(=O)c2ccccc2C1=O,-3.2%,-26.8%[7.34 µM],13.0%[7.34 µM],14.1µM*,-5.8%
CC1CN(CCC(=O)NCc2ccc3ncccc3c2)Cc2cc(Cl)ccc2O1 (configuration not stated),·,-7.7%,7.6%,·,·
COc1ccc2cc(CNc3ccc(C)cc3)c(=O)n(CC(=O)Nc3ccc(C)cc3Cl)c2c1,·,-9.3%,-4.1%,·,11.1%
CNC(=O)c1cc(Oc2ccc(NC(=O)Nc3ccc(Cl)c(C(F)(F)F)c3)cc2)ccn1,-0.1%,?,10µM*,-21.7%,10.8%
NC(=O)c1ccc(Sc2nnc(-c3cccs3)n2CC2CCCO2)c([N+](=O)[O-])c1 (configuration not stated),2.2%,7.94µM*,11.2µM*,-4.5%,-10.6%
COc1ccccc1CN1CCCC(n2cc(C(=O)N3CCCCC3)nn2)C1 (configuration not stated),·,-6.1%,-7.9%,·,·

# Bioassay records deposited in PubChem by National Center for Advancing Translational Sciences (NCATS).
